Experimental data reported in the supplement of paper PMC7595190.

Tests used:
Experiment in all cases: CellTox Green cytotoxicity fluorescence relative to DMSO vehicle (fold of vehicle RFU); higher = more cell death (loss of membrane integrity), active = 2 or more
[1] = tested on: CMK
Outline: (§1)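 Values are cytotoxicity, read as fluorescence from loss of membrane integrity and expressed as fold of the DMSO vehicle. MV4-11, CMK and Kasumi-1 cells at 4.0 × 10^4 per well received CellTox Green reagent at seeding and single Selleckchem apoptosis library compounds at final 0.01, 0.1 and 1 µM (vehicle 0.1% DMSO). Plates were incubated at 37 °C, 5% CO2 and read at 24, 48 and 72 h.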

[2] = tested on: Kasumi-1
Outline: as §1

[3] = tested on: MV4-11
Outline: as §1

Measured: CellTox Green cytotoxicity fluorescence

Cc1c(C(=O)Nc2ccc(Oc3ccnc4[nH]cc(-c5ccccc5)c34)c(F)c2)c(=O)n(-c2ccc(F)cc2)n1C
inactive: [1]; 0.01 µM, 24 h 1.01 | [1]; 0.01 µM, 48 h 1.02 | [1]; 0.01 µM, 72 h 1.1 | [1]; 0.1 µM, 24 h 0.997 | [1]; 0.1 µM, 48 h 1.02 | [1]; 0.1 µM, 72 h 1.01 | [1]; 1 µM, 24 h 0.945 | [1]; 1 µM, 48 h 0.956 | [1]; 1 µM, 72 h 1.02 | [2]; 0.01 µM, 24 h 1.01 | [2]; 0.01 µM, 48 h 1.02 | [2]; 0.01 µM, 72 h 0.998 | [2]; 1 µM, 24 h 0.84 | [2]; 1 µM, 48 h 0.814 | [2]; 1 µM, 72 h 0.805 | [3]; 0.01 µM, 24 h 1.01 | [3]; 0.01 µM, 48 h 1.03 | [3]; 0.01 µM, 72 h 1.06 | [3]; 0.1 µM, 24 h 1.05 | [3]; 0.1 µM, 48 h 1.23 | [3]; 0.1 µM, 72 h 1.41 | [3]; 1 µM, 24 h 1.03 | [3]; 1 µM, 48 h 1.24 | [3]; 1 µM, 72 h 1.49

O=C(COc1ccc(Cl)cc1)NC1CCC(NC(=O)COc2ccc(Cl)cc2)CC1 (stereo unspecified)
inactive: [1]; 0.01 µM, 24 h 0.999 | [1]; 0.01 µM, 48 h 0.971 | [1]; 0.01 µM, 72 h 0.929 | [1]; 0.1 µM, 24 h 0.975 | [1]; 0.1 µM, 48 h 0.97 | [1]; 0.1 µM, 72 h 0.973 | [1]; 1 µM, 24 h 0.971 | [1]; 1 µM, 48 h 1.02 | [1]; 1 µM, 72 h 1.01 | [2]; 0.01 µM, 24 h 1.02 | [2]; 0.01 µM, 48 h 0.993 | [2]; 0.01 µM, 72 h 0.987 | [2]; 0.1 µM, 24 h 0.991 | [2]; 0.1 µM, 48 h 0.965 | [2]; 0.1 µM, 72 h 0.954 | [2]; 1 µM, 24 h 0.966 | [2]; 1 µM, 48 h 0.962 | [2]; 1 µM, 72 h 0.961 | [3]; 0.01 µM, 24 h 0.993 | [3]; 0.01 µM, 48 h 0.994 | [3]; 0.01 µM, 72 h 0.983 | [3]; 0.1 µM, 24 h 1.01 | [3]; 0.1 µM, 48 h 1.02 | [3]; 0.1 µM, 72 h 1.01 | [3]; 1 µM, 24 h 0.994 | [3]; 1 µM, 48 h 1.01 | [3]; 1 µM, 72 h 0.992

CCC(CC)n1ccc2c(C(=O)NCc3c(C)cc(C)[nH]c3=O)cc(C#N)cc21
inactive: [1]; 0.01 µM, 24 h 0.768 | [1]; 0.01 µM, 48 h 0.767 | [1]; 0.01 µM, 72 h 0.8 | [2]; 0.1 µM, 24 h 0.942 | [2]; 0.1 µM, 48 h 0.956 | [2]; 0.1 µM, 72 h 0.925 | [2]; 1 µM, 24 h 1.01 | [2]; 1 µM, 48 h 0.971 | [2]; 1 µM, 72 h 0.978 | [3]; 0.01 µM, 24 h 0.856 | [3]; 0.01 µM, 48 h 0.857 | [3]; 0.01 µM, 72 h 0.869

C/C(=N\NC(=O)c1cccc(S(=O)(=O)N2CCOCC2)c1)c1cc(Cl)ccc1O
inactive: [1]; 0.01 µM, 24 h 0.984 | [1]; 0.01 µM, 48 h 0.991 | [1]; 0.01 µM, 72 h 1.04 | [1]; 0.1 µM, 24 h 0.936 | [1]; 0.1 µM, 48 h 0.956 | [1]; 0.1 µM, 72 h 0.969 | [1]; 1 µM, 24 h 0.942 | [1]; 1 µM, 48 h 0.907 | [1]; 1 µM, 72 h 0.774 | [2]; 0.01 µM, 24 h 0.938 | [2]; 0.01 µM, 48 h 0.949 | [2]; 0.01 µM, 72 h 0.96 | [2]; 0.1 µM, 24 h 0.974 | [2]; 0.1 µM, 48 h 0.986 | [2]; 0.1 µM, 72 h 0.968 | [2]; 1 µM, 24 h 0.937 | [2]; 1 µM, 48 h 1.02 | [2]; 1 µM, 72 h 1.05 | [3]; 0.01 µM, 24 h 0.971 | [3]; 0.01 µM, 48 h 0.97 | [3]; 0.01 µM, 72 h 0.966 | [3]; 0.1 µM, 24 h 0.98 | [3]; 0.1 µM, 48 h 0.978 | [3]; 0.1 µM, 72 h 0.972 | [3]; 1 µM, 24 h 0.953 | [3]; 1 µM, 48 h 1.06 | [3]; 1 µM, 72 h 1.17

CC(=O)O/N=C1/C(c2c(O)[nH]c3cc(Br)ccc23)=Nc2ccccc21 [BIO-acetoxime]
inactive: [1]; 0.01 µM, 24 h 1.02 | [1]; 0.01 µM, 48 h 0.999 | [1]; 0.01 µM, 72 h 0.97 | [1]; 0.1 µM, 24 h 0.981 | [1]; 0.1 µM, 48 h 0.97 | [1]; 0.1 µM, 72 h 0.981 | [1]; 1 µM, 24 h 0.973 | [1]; 1 µM, 48 h 0.945 | [1]; 1 µM, 72 h 1.12 | [2]; 0.01 µM, 24 h 1.05 | [2]; 0.01 µM, 48 h 1.05 | [2]; 0.01 µM, 72 h 1.04 | [2]; 0.1 µM, 24 h 1.02 | [2]; 0.1 µM, 48 h 1.04 | [2]; 0.1 µM, 72 h 1.04 | [2]; 1 µM, 24 h 0.974 | [2]; 1 µM, 48 h 1.07 | [2]; 1 µM, 72 h 1.11 | [3]; 0.01 µM, 24 h 1.7 | [3]; 0.01 µM, 48 h 1.57 | [3]; 0.01 µM, 72 h 1.56 | [3]; 0.1 µM, 24 h 1.03 | [3]; 0.1 µM, 48 h 1.11 | [3]; 0.1 µM, 72 h 1.17 | [3]; 1 µM, 24 h 1.02 | [3]; 1 µM, 48 h 1.2 | [3]; 1 µM, 72 h 1.36

O=C1CCC(N2C(=O)c3ccccc3C2=O)C(=O)N1 (stereo unspecified) [Thalidomide]
inactive: [1]; 0.01 µM, 24 h 0.979 | [1]; 0.01 µM, 48 h 0.985 | [1]; 0.01 µM, 72 h 0.989 | [1]; 0.1 µM, 24 h 0.945 | [1]; 0.1 µM, 48 h 0.95 | [1]; 0.1 µM, 72 h 0.986 | [1]; 1 µM, 24 h 0.982 | [1]; 1 µM, 48 h 0.962 | [1]; 1 µM, 72 h 1.19 | [2]; 0.01 µM, 24 h 0.98 | [2]; 0.01 µM, 48 h 0.96 | [2]; 0.01 µM, 72 h 0.95 | [2]; 0.1 µM, 24 h 0.938 | [2]; 0.1 µM, 48 h 0.934 | [2]; 0.1 µM, 72 h 0.908 | [2]; 1 µM, 24 h 0.972 | [2]; 1 µM, 48 h 0.981 | [2]; 1 µM, 72 h 0.997 | [3]; 0.01 µM, 24 h 0.964 | [3]; 0.01 µM, 48 h 0.959 | [3]; 0.01 µM, 72 h 0.973 | [3]; 0.1 µM, 24 h 0.954 | [3]; 0.1 µM, 48 h 0.962 | [3]; 0.1 µM, 72 h 0.958 | [3]; 1 µM, 24 h 0.952 | [3]; 1 µM, 48 h 0.965 | [3]; 1 µM, 72 h 1.12

CCN(CC)CCNC(=O)c1c(C)[nH]c(/C=C2\C(=O)Nc3ccc(F)cc32)c1C [Sunitinib]
inactive: [1]; 0.01 µM, 24 h 1.02 | [1]; 0.01 µM, 48 h 1.01 | [1]; 0.01 µM, 72 h 0.896 | [1]; 0.1 µM, 24 h 1 | [1]; 0.1 µM, 48 h 0.997 | [1]; 0.1 µM, 72 h 0.964 | [1]; 1 µM, 24 h 1.05 | [1]; 1 µM, 48 h 1.16 | [1]; 1 µM, 72 h 1.04 | [2]; 0.01 µM, 24 h 0.988 | [2]; 0.01 µM, 48 h 1.01 | [2]; 0.01 µM, 72 h 1.11 | [2]; 0.1 µM, 24 h 1.03 | [2]; 0.1 µM, 48 h 1.15 | [2]; 0.1 µM, 72 h 1.18 | [2]; 1 µM, 24 h 1.08 | [2]; 1 µM, 48 h 1.32 | [2]; 1 µM, 72 h 1.45 | [3]; 0.01 µM, 24 h 1.02 | [3]; 0.01 µM, 48 h 1.06 | [3]; 0.01 µM, 72 h 1.04 | [3]; 0.1 µM, 24 h 1.09 | [3]; 0.1 µM, 48 h 1.42 | [3]; 0.1 µM, 72 h 1.78 | [3]; 1 µM, 24 h 1.11 | [3]; 1 µM, 48 h 1.44 | [3]; 1 µM, 72 h 1.72
